40 compounds from PubChem BioAssay (NCATS) can be followed below.

Structures are written as SMILES. Records with an inconclusive call do not appear. A number with no mark means an inactive call. The source made the active and inactive calls. Calls come from the whole dose curve; as a rule, active = well fitted inhibition curve with a large enough effect; inconclusive = small, poorly fitted or top-dose-only effect; inactive = no such curve, though single readings can be large or run the other way.

This experiment in a line: NS1 protein of Zika virus - qHTS assay to identify small molecule inhibitors in human HEK 293 cells (AID 1347053).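 Note: plate controls were infected untreated cells for no effect and uninfected cells for full effect; nearly all actives have a fitted effect of over 55% in size.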 The settings on record: HEK293 ZIKV MR766 infection, NS1 TR-FRET, 24 h; series mostly up to 46.1 µM; activity change, negative = inhibition: at the top concentration. From the text:
National Center for Advancing Translational Sciences [NCATS]
Johns Hopkins University School of Medicine
The non-structural 1 (NS1) protein of zika virus is known to associate with the viral replication complex. This cell-based TR-FRET ZIKV NS-1 assay measures the increased NS-1 protein in human HEK 293 cells after a 24-hour Zika virus infection by a TR-FRET assay readout. A decrease in the Time-resolved fluorescence energy transfer (TR-FRET) signal in this assay by small molecule treatment indicates an inhibitory effect of the small molecule on the expression of Zika virus NS1 correlating with Zika virus replication.
HEK 293 cells were cultured in EMEM (ATCC, Cat. # 30-2003) medium with 10% fetal bovine serum (GE healthcare Life Sciences, Cat. # SH30071.03), and 1% Pen/Strep (Gibco, Cat. # 15140-122). Cells were seeded in the assay plate and incubated at 37 C with 5% CO2 for 20 hours. Compounds were added to cells and incubated for one hour before addition of ZIKV MR766 strain solution to cells (MOI = 0.5). After an incubation at 37 C for 24 hours, the reagent mixture of TR-FRET ZIKV NS1 assay using two anti-ZIKV NS1 antibodies was added to assay plates. The TR-FRET signals in assay plates were measured using an Envision plate reader (PerkinElmer). Data were normalized by using the cell-containing wells without ZIKV as a negative control (0% NS-1) and wells containing ZIKV infected cells as a positive control (100% NS-1 level).
Take `COP(=S)(OC)Oc1ccc(S(=O)(=O)N(C)C)cc1`: the “activity change, negative = inhibition” value is 0.565%.
On the same count and under the same terms, as for `CC(C)NC(C)C`, the figure is -2.15%.
As for `Clc1cccc(SC2CCNCC2)n1`, the “activity change, negative = inhibition” value was -2.34%.
As for `CC(=O)OCC1=C(C(=O)O)N2C(=O)[C@@H](N)[C@H]2SC1`, the “activity change, negative = inhibition” value is 9.81% [at 20.1 µM].
On the same count and under the same terms, as for `C[C@@H](N)[C@@H](O)c1ccccc1`, the figure is 1.97%; as for `Nc1ccc([As](=O)(O)O)cc1`, -11.3%.
On to `NC(=O)CS(=O)C(c1ccccc1)c1ccccc1` (stereo not given), for which the “activity change, negative = inhibition” value was 12.6%.
In the case of `COc1c2c(cc3c1OCO3)CCN(C)C2`, the “activity change, negative = inhibition” value is -6.25%.
Still for that read-out and setting: as for `CCN[C@@H](C)Cc1ccccc1`, the figure is -3.24% [at 92.8 µM].
On the same count and under the same terms, to `CC(Cc1ccccc1)NCCn1cnc2c1c(=O)n(C)c(=O)n2C` (stereo not given) belongs -21.8% [at 92.8 µM]; to `COP(=S)(OC)Oc1cc(Cl)c(Cl)cc1Cl`, 6.21%.
With `NCCc1ccc(O)cc1`, the compound was called inactive.
Turning to `CN(C)CCc1c[nH]c2cccc(OP(=O)(O)O)c12`, the “activity change, negative = inhibition” value was -19.2% [at 92.8 µM].
Take `CC(C)(C)NCC(O)c1ccccc1Cl` (stereo not given): the compound was classed as inactive.
For `C#C[C@]1(O)CC[C@H]2[C@@H]3CCC4=CC(=O)CC[C@]4(C)[C@H]3CC[C@@]21C`, the “activity change, negative = inhibition” value is -25.9%.
Regarding `c1ccc2c(c1)sc1ccccc12`, the “activity change, negative = inhibition” value was -3.06%.
`O=c1[nH]c2ccccc2n1C1CCNCC1`: the “activity change, negative = inhibition” value was -15.3%.
Still for that read-out and setting: as for `CCN[C@H](C)Cc1cccc(C(F)(F)F)c1`, the figure is -17.8% [at 92.8 µM].
With `Cc1ncsc1CCCl`, the compound was called inactive.
`CCC1(c2ccccc2)C(=O)N(COC)C(=O)N(COC)C1=O`: the “activity change, negative = inhibition” value was -6.58%.
The same measure, in the same setting: as for `Nc1ccccc1C(=O)O`, the figure is -10.2%.
Same read-out and setting: to `COc1cccc2c1C(=O)c1c(O)c3c(c(O)c1C2=O)C[C@@](O)(C(=O)CO)CC3OC1CC(N2CCOC(OC)C2)C(O)C(C)O1` (stereo not given in full) belongs -56.5%; to `CC(C)(N)Cc1ccccc1Cl`, -11.4%.
`CN1C(=O)COc2c(C(=O)NC3CN4CCC3CC4)cc(Cl)cc21` (stereo not given): the compound was called inactive.
As for `COC(=O)C(Cl)C(=O)OC`, the “activity change, negative = inhibition” value was 4.37%.
Take `C=C(C)[C@H]1CN[C@H](C(=O)O)[C@H]1CC(=O)O`: the outcome was inactive.
The same measure, in the same setting: to `CC(C)N(CCC(C(N)=O)(c1ccccc1)c1ccccn1)C(C)C` (stereo not given) belongs “inactive”.
As for `CCCCCCC(=O)CCCCCC/C=C/C[C@@H](O)[C@H](O)[C@@](N)(CO)C(=O)O`, the “activity change, negative = inhibition” value was -3.42% [at 20.1 µM].
Turning to `COC1CC(=C(c2cccs2)c2cccs2)C[N+](C)(C)C1` (stereo not given), the “activity change, negative = inhibition” value is -0.355%.
As for `COP(=S)(OC)SCN1C(=O)c2ccccc2C1=O`, the “activity change, negative = inhibition” value is -5.28%.
`CC(C)c1cccc(C(C)C)c1O`: the compound was called inactive.
Still for that read-out and setting: as for `O=C(O)CCCc1ccc(N(CCCl)CCCl)cc1`, the entry is “inactive”.
In the case of `Nc1nc(N)nc(NC2CC2)n1`, the “activity change, negative = inhibition” value is 5.9%.
For `C[C@]12CC[C@H]3[C@@H](CC[C@@]45O[C@H]4C(O)=C(C#N)C[C@]35C)[C@H]1CC[C@H]2O`, the “activity change, negative = inhibition” value is -6.65%.
For `CN1C(=O)CCS(=O)(=O)C1c1ccc(Cl)cc1` (stereo not given), the call was inactive.
`C[C@]12CC[C@@H]3c4ccc(OC(=O)N(CCCl)CCCl)cc4CC[C@H]3[C@@H]1CC[C@@H]2O`: the “activity change, negative = inhibition” value was 2.04%.
The same measure, in the same setting: as for `O=C(O)c1ccc(=O)[nH]c1`, the figure is -1.76%.
Regarding `CC(=O)NC1CCSC1=O` (stereo not given), the “activity change, negative = inhibition” value is -2.65%.
Same read-out and setting: as for `CC(C)(C)NCC(O)c1cc(Cl)c(N)c(C(F)(F)F)c1` (stereo not given), the figure is 0.714%.
Consider `CC(Cc1ccccc1)N(C)Cc1ccco1` (stereo not given), for which the “activity change, negative = inhibition” value is -10.8%.
